# Measured values as given in PubChem BioAssay AID1006 (Sanford-Burnham Center for Chemical Genomics, 2008).
# The whole screen tested about 200,000 compounds, of which about 3,000 (1.5%) were called active. Only a selection was taken, and actives are over-represented in it overall. A number with no mark means an inactive call.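 The calls were made as follows: active = inhibition above about 50% when tested at 10 µM (limit read from the data); inactive = the rest.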
# Molecular target: Luciferin 4-monooxygenase (Photinus pyralis) (UniProt P08659)
# Sequence (P08659 whole entry, looked up): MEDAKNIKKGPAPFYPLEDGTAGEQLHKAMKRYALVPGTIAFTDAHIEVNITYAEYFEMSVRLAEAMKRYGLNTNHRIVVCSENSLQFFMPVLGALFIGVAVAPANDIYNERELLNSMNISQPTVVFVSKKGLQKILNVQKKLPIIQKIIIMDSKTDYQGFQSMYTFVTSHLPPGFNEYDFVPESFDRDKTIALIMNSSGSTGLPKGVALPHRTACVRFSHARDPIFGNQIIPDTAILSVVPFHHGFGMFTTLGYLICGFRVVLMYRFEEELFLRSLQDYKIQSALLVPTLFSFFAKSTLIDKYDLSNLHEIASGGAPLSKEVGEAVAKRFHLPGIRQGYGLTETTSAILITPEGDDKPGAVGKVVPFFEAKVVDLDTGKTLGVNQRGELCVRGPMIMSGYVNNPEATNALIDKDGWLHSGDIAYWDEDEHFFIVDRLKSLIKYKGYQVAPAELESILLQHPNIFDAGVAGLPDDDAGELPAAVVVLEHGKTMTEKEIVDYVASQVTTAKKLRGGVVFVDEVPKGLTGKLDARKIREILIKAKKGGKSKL
# Assay: firefly luciferase enzyme inhibitors, primary screen, artefact control for luciferase-based inhibitor screens, biochemical, luminescence, ATPLite (AID 1006)
# Conditions: 10 min, at 10 µM, hits give high values
row,Compound,inhibition
1,N=c1c2c(-c3ccccc3)c(-c3ccccc3)n(Cc3ccccc3)c2ncn1CCCO,-2.7%
2,O=C(Nc1ccc(-c2ccc3nncn3n2)cc1)C1CCCCC1,26.9%
3,CN1c2ccccc2-c2nc3ccccc3n2C1c1ccco1 (stereo not given),1.3%
4,Cc1cc(Cl)ccc1NC(=S)N1CCC(C(N)=O)(N2CCCCC2)CC1,-2.1%
5,CCCCSc1nnc(-c2ccc(C)cc2)o1,50.5% (active)
6,O=C(Nc1ccn(Cc2ccccc2)n1)c1cccc(F)c1,64.2% (active)
7,O=C(NCC(O)c1ccc([N+](=O)[O-])cc1)C1CCCCC1 (stereo not given),-2.2%
8,COc1ccc(/C=N/Nc2nc3ccccc3c(=O)[nH]2)cc1,59.4% (active)
9,CN(C(=O)COc1ccccc1)c1nnc(-c2ccncc2)s1,-2.1%
10,c1ccc(-n2ncc3c(N4CCCC4)ncnc32)cc1,73.9% (active)
11,Cc1cc(C)c2nc(NC(=O)c3ccc4c(c3)OCO4)sc2c1,-1.6%
12,CC(=O)Nc1ccc(S(=O)(=O)NC2(C(F)(F)F)C(=O)NC(C)=C2C#N)cc1 (stereo not given),-5.9%
13,Cc1cccc2cc3c(N)c(C(=O)N4CCCc5ccccc54)sc3nc12,-1.8%
14,COc1cccc(C(=O)Nc2ccc(N3CCCC3)cc2)c1,67.6% (active)
15,CCOc1ccc(Nc2nc(Cl)nc(N3CCN(c4ccc(OC)cc4)CC3)n2)cc1,-4.4%
16,CN(C(=O)c1ccccn1)c1nnc(-c2ccccn2)s1,55.5% (active)
17,Clc1ccc2nc(CSc3ccccc3)cn2c1,51% (active)
18,Cc1ccc2cc3cc(C(=O)N4CCCCCC4)oc3nc2c1,69.5% (active)
19,O=c1oc2ccccc2cc1-c1csc(Nc2ccc(O)cc2)n1,17.8%
20,N#C/C(=C(\O)C(F)(F)F)c1nnc2n1CCCCC2,-6.2%
21,COc1ccc(/C=N/Nc2nc3ccccc3o2)cc1OC,11.5%
22,CC(C)=C1SC(N2CCN(c3cccc(C)c3)CC2)=NC1=O,-5.6%
23,COc1ccc(-c2nc3cc([N+](=O)[O-])ccc3o2)cc1OC,2.5%
24,O=C(OCc1ccc([N+](=O)[O-])cc1)c1ccccn1,-6%
25,O=C(CC(=O)N/N=C\c1cccc(Cl)c1Cl)NCc1ccccc1,-7.3%

row,Compound,inhibition
1,CCNS(=O)(=O)c1ccc(NC(=O)c2cncc(Br)c2)cc1,-4.2%
2,Cc1ccccc1-n1c(C)cc(/C=C2\NC(=O)NC2=O)c1C,83.9% (active)
3,CCOC(=O)c1sc(-c2cccc([N+](=O)[O-])c2)cc1N,-3.5%
4,CCn1cc(C(=O)Nc2cc(C)ccc2C)c(=O)c2ccc(C)nc21,-5.1%
5,COC(=O)CSc1nccc(-c2cccs2)n1,3.7%
6,CCOc1ccc(-c2n[nH]c(C)c2-c2ccccn2)c(O)c1,-3.7%
7,CCCCc1cc(=O)oc2cc(C)cc(OCc3nn[nH]n3)c12,-6.7%
8,O=C(/C=C/c1ccc2c(c1)OCO2)NCc1ccc(F)cc1,1.2%
9,CN(C)/C=C(/C(=O)c1ccccc1Cl)S(C)(=O)=O,-6%
10,O=C(NCCc1ccccn1)c1cc(-c2ccc(Cl)cc2)nc2ccccc12,1.6%
11,Cc1c(NC(=O)CCC2CCCCC2)cc(C(=O)N2CCOCC2)cc1[N+](=O)[O-],-6.5%
12,COc1ccccc1N=Cc1c(O)c2ccccc2oc1=O,95.4% (active)
13,CCOC(=O)C(C)Sc1nc2ccccc2c(=O)n1CC1CCCCC1 (stereo not given),1.4%
14,Cc1cccc(C2=N/C(=C/c3cccs3)C(=O)O2)c1,88.5% (active)
15,S=C(NCCc1ccccc1)N1CCCCC1,9.6%
16,CCCCN(CC)CCCNC(=O)c1ccc(CSc2nc3ccncc3[nH]2)cc1,37.9%
17,Brc1ccc(-c2csc(N/N=C/c3ccc4c(c3)OCO4)n2)cc1,-0.1%
18,COc1ccc(-c2noc(-c3ccc(C)cc3)n2)cc1,44.5%
19,COc1cc(C(=S)N2CCOCC2)ccc1O,-1%
20,COc1ccc(-n2ncc3c(N4CCc5ccccc54)ncnc32)cc1,41.9%
21,O=C(c1cccc(F)c1)N1CCN(c2ccc([N+](=O)[O-])c3cccnc23)CC1,-7.7%
22,O=C(CSc1nc(O)c(Cc2ccccc2)c(=O)[nH]1)Nc1nc2c(s1)CCCC2,-3%
23,NC(=O)Cc1ccc2sc(-c3ccccc3)nc2c1,65.2% (active)
24,CCN(CC)c1ccc(C(=O)N/N=C/c2ccc(N3CCOCC3)cc2)cc1,-7%
25,CC(OC(=O)c1ccc2ccccc2n1)C(=O)c1ccccc1 (stereo not given),81.1% (active)

row,Compound,inhibition
1,CC(C)n1c(-c2ccncc2)n[nH]c1=S,-5.7%
2,O=C(c1cncc(Br)c1)N1CCN(c2ccc([N+](=O)[O-])cc2)CC1,-0.9%
3,CS(=O)(=O)Nc1cccc(-c2cn3ccccc3n2)c1,16.8%
4,Cc1ccc2cc(CN(c3ccc(C)c(C)c3)S(C)(=O)=O)c(=O)[nH]c2c1,-3.5%
5,COc1ccc(C(=O)Nc2ccccc2C(=O)N/N=C/c2ccccc2OC)cc1,97.8% (active)
6,C[C@@H]1NC(=O)c2cc([N+](=O)[O-])cc(F)c2NCCC[C@@H](C(N)=O)NC(=O)[C@H](CC(N)=O)NC1=O,-4.9%
7,CCOC(=O)c1sc(NC(=O)CSc2nc(O)c(Cc3ccccc3)c(=O)[nH]2)nc1C,72.8% (active)
8,O=C(c1cn(-c2ccccc2)nc1-c1cc2ccccc2oc1=O)N1CCOCC1,-8.2%
9,C/C(=N\OC(=O)c1ccccc1)c1c(C)nc2cc(C)ccn12,-3.4%
10,COc1ccc(C=Nc2cccc3ncccc23)cc1,-0.8%
11,CCNC(=S)N1CCN(c2ncccn2)CC1,-2.5%
12,CC(=O)Nc1ccccc1NC(=O)c1cc(C)cc(C)c1,-8.5%
13,COc1ccccc1NC(=O)COC(=O)Cc1ccc(S(=O)(=O)N2CCCCC2)s1,-8.3%
14,COc1cccc(C(=O)Nc2cccnc2)c1OC,-1.1%
15,CCOc1ccc2nc(C(=O)N3CCCC(C)C3)sc2c1 (stereo not given),56% (active)
16,CC(NC(=O)Nc1ccc2c(c1)OCO2)c1ccncc1 (stereo not given),-4.9%
17,Cc1cc(C2=NNC(=Nc3ccc(S(=O)(=O)N4CCOCC4)cc3)SC2)c(C)n1CC1CCCO1 (stereo not given),-3%
18,CS(=O)(=O)c1ccc2c(c1)SC1=NC(=O)/C(=C/c3ccco3)C(=N)N12,13.2%
19,O=C(NNc1cc(Cl)ccc1Cl)c1cccnc1Cl,-7.9%
20,O=c1[nH]c(CN2CCOCC2)nc2cc(Cl)ccc12,-3.5%
21,FC(F)(F)c1nc2ccccc2nc1N/N=C/c1ccc(Cl)cc1,8.5%
22,Cc1ccc2nc(-c3ccc(SCC(=O)Nc4cc(C)on4)nc3)[nH]c2c1,73.4% (active)
23,Cc1cc2nc(C(F)(F)F)cc(-c3cccs3)n2n1,-2.2%
24,c1ccc(-c2[nH]ncc2-c2nc3ccccc3[nH]2)cc1,-8.5%
25,Cc1cccc(NC(=O)Nc2ccc3c(c2)OCO3)n1,55% (active)

row,Compound,inhibition
1,COCC1CCCN(Cc2nc(-c3ccc4c(c3)OCO4)no2)C1 (stereo not given),0.8%
2,Cc1cc(/C=C2/C(=N)N3C(=NC2=O)SN=C3S(C)(=O)=O)c(C)n1-c1ccccc1,89.9% (active)
3,COc1ccc(-n2nnnc2-c2nc3ccccc3s2)cc1,73.2% (active)
4,CCOC(=O)c1c(C)[nH]c2c1-c1ccccc1C(=O)C2=O,-5.3%
5,CCN(CC)C(=O)Oc1ccc(OC(=O)N(CC)CC)cc1,1.5%
6,Cc1ccc(-c2cc(C(=O)NCc3cn(C)nc3C)c3cc(Br)ccc3n2)cc1,10.9%
7,Cc1c(C(=O)Nc2ccccc2)sc2nc3n(c(=O)c12)CCCCC3,-3.9%
8,CC(C)C1Nc2c(C(=O)O)cccc2C(Nc2ccccc2C(=O)O)C1(C)C (stereo not given),0.1%
9,O=C(Nc1cccnc1)c1cccc(S(=O)(=O)N2CCCC2)c1,-1.1%
10,CN1CCN(C(=O)CCc2nc(-c3ccc(Cl)cc3)no2)CC1,-4.7%
11,O=c1c2ccccc2nc2n1C1(CCCCC1)Cc1ccccc1-2,-6.3%
12,Cc1nn2cc(-c3ccc(Cl)cc3)cnc2c1Br,7.5%
13,Cc1cc(Br)ccc1SCC(=O)OCC(=O)NCc1ccc2c(c1)OCO2,-0.9%
14,CC(=O)c1cc(-c2ccccc2)n(CCC(=O)NC2CCCCCC2)c1C,-5.1%
15,O=C1NC(c2ccccc2)CCC1(Cl)Cl (stereo not given),-1.3%
16,c1ccc(CN2CCC(N=C3NN=C(c4ccc5c(c4)OCCO5)CS3)CC2)cc1,-2.4%
17,CC(NC(=O)c1cccc2ccccc12)c1ccc2c(c1)CCCC2 (stereo not given),-6.2%
18,NC(=O)Nc1ccccc1C(=O)NCCc1ccccc1,2%
19,CC(C)(C)NC(=O)COC(=O)c1cc(Cl)ccc1[N+](=O)[O-],1.8%
20,Cc1ccc(SCCC(=O)NC(C(C)C)C(C)C)cc1,-8.1%
21,CCN(CC)c1ccc(/C=N/Nc2nc(C)cc(=O)[nH]2)cc1,26.8%
22,CC(C)CC(=O)NC(=S)NCc1ccccc1,-3.5%
23,Fc1cccc(Cc2noc(CN3CCN(c4cnccn4)CC3)n2)c1,-8.2%
24,COc1ccc2oc(-c3cccc(NC(=O)CSc4ccc(Cl)cc4)c3)nc2c1,3%
25,Cc1cccc(-c2noc(-c3ccc(F)cc3)n2)c1,59.9% (active)
